Assay outcomes from PubChem.
A selection: hits, their analogues and other compounds. The true share with any hit is near 1.5%.
ANO1 block: blocks the mouse calcium-activated chloride channel TMEM16A; Q8BHY3; HEK293 TMEM16A/YFP iodide influx fluorescence, ionomycin; normalized B-score (activity score, 25-100; higher = stronger inhibition) at 10 µM; 1.2% of 310,000 active;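 active = ratio plate-corrected score three or more library SD toward inhibition, starting fluorescence score within five deviations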;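 also: score derived from kinetic fluorescence span divided by baseline fluorescence per well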
Target sequence (Q8BHY3 whole entry, looked up): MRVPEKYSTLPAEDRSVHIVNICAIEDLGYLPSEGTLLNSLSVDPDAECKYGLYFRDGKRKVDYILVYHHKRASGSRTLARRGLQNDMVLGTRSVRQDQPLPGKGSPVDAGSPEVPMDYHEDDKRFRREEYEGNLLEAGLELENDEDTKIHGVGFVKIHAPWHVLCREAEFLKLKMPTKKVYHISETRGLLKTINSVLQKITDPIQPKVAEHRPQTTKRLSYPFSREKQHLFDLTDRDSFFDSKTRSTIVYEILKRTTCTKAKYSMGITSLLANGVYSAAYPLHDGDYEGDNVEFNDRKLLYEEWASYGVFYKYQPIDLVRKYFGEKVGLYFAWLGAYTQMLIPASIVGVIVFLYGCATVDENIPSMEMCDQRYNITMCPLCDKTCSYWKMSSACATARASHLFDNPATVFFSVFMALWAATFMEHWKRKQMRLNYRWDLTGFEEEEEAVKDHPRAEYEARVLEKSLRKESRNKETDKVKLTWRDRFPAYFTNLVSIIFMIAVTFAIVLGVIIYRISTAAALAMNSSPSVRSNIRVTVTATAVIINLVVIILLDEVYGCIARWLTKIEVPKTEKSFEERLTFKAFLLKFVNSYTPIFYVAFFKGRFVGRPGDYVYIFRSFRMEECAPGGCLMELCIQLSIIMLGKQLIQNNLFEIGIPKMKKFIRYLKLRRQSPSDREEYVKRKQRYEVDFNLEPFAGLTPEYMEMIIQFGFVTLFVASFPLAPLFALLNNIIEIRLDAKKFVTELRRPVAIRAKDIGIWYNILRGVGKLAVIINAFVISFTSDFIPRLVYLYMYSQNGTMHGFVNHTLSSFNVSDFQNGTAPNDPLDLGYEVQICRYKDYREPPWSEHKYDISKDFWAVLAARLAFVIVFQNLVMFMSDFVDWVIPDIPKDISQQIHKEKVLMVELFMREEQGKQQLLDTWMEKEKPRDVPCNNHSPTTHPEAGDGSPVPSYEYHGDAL
DAGLB inhibitor: blocks human DAGLB lipase activity; Q8NCG7; HEK293T DAGLB membrane lysate, EnzChek fluorogenic substrate; inhibition, % at 5.17 µM; 0.059% of 340,000 active; AID 504411; in the data active = inhibition above about 34%
hiPSC survival: hiPSC single-cell survival enhancement. ATPlite luminescence; 100% = ROCK inhibitor wells, 0% = DMSO. survival enhancement, % at 20 µM. 0.044% of 360,000 active; in the data active = survival enhancement above about 18%;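 also: cells exposed to compounds for 16 hours before the ATP read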
ABCB6 inh MLPCN: human ABCB6 transporter inhibition; Q9NP58; K562-ABCB6 porphyrin accumulation, flow cytometry, 1 h; active compounds read low; fluorescence ratio to DMSO, % at 10 µM; 0.19% of 360,000 active; AID 602162;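 active = fluorescence ratio to DMSO below 75%, the collection mean minus 3 SD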;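 also: signal is porphyrin accumulated inside mitochondria; lower ratio means ABCB6 inhibition with less porphyrin fluorescence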
TMEM16A act: mouse TMEM16A channel activation, primary screen; Q8BHY3; B-score at 10 µM; 0.3% of 340,000 active; HEK293 TMEM16A/YFP-H148Q/I152L, iodide quench fluorescence; active compounds read low;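 active = fluorescence-ratio B-score plate-corrected deviation score at least 3 library SD below zero, with starting fluorescence score within 5 deviations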;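 also: channel opened by trigger with iodide after compound preincubation; score built on the fluorescence ratio of max minus min over baseline; more negative score means more quench and so TMEM16A activation or potentiation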
TMEM16A reconf: TMEM16A (mouse) chloride channel inhibition, re-confirmation | shares compounds with ANO1 block | HEK293 TMEM16A/YFP-H148Q, iodide quench fluorescence; ionomycin added to raise cell calcium | inhibition, % at 10 µM | 39% of 2,300 active | AID 652189;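 active = mean duplicate percent inhibition, scaled so buffer wells are 0 and the reference blocker 100, over three buffer SD above buffer mean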
TMEM16A Ca cntr: calcium mobilization counter-screen hit for TMEM16A inhibitor series; shares compounds with ANO1 block; 2% of 2,300 active; calcium response (% of ionomycin), % at 10 µM; TMEM16A/YFP HEK293, Fluo4 calcium mobilization;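 active = duplicate-averaged calcium signal over 20% of the ionomycin maximum, relative to buffer baseline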;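 also: each well's signal is peak minus trough fluorescence divided by its pre-addition baseline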
Parental YFP cnt: acts in parental YFP-HEK293 cells lacking TMEM16A, counter-screen. shares compounds with ANO1 block. iodide YFP quench, ionomycin. YFP ratio F(max-min)/F0 at 10 µM. 2,300 tested, under 10 active;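 active = yellow fluorescent protein signal ratio exceeding the buffer control mean by over 5 SD of those controls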;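 also: ratio is mean of duplicate wells from kinetic YFP trace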
ClC-1 rat inh: selectivity of TMEM16A inhibitors: inhibition of rat ClC-1 chloride channel. AID 652236. CHO ClC-1-YFP, iodide influx fluorescence quench; iodide control reads 0, buffer control 100. shares compounds with ANO1 block. 2,300 tested, under 10 active. ratio percent, % at 10 µM;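 active = duplicate-mean ratio percent above the mean of iodide-only control wells, which defines zero, plus 5 of their SD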;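 also: higher percent means stronger block of ClC-1 iodide influx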
Of the large screens only hits and unclear results are named; the others gave an inactive call (follow-up assays come after a bar, where shown).

O=C(CC(=O)c1c(F)cccc1Cl)c1ccccc1O	none
CC(/C=C1\SC(=S)N(CC(=O)O)C1=O)=C\c1ccccc1	none
Cn1c(SCC(=O)N2CCN(c3ccccc3)CC2)nnc1-c1c[nH]c2ccccc12	ANO1 block 100 | TMEM16A reconf 21% | TMEM16A Ca cntr inactive | Parental YFP cnt inactive | ClC-1 rat inh inactive
Cc1sc2ncnc(NCC(O)c3ccc([N+](=O)[O-])cc3)c2c1C (stereo unspecified)	ANO1 block 100 | TMEM16A reconf 28% | TMEM16A Ca cntr inactive | Parental YFP cnt inactive | ClC-1 rat inh inactive
COC(=O)COc1ccc(S(=O)(=O)Nc2ccc3c(c2)OCCO3)cc1Cl	ANO1 block 25 | TMEM16A reconf 46% | TMEM16A Ca cntr inactive | Parental YFP cnt inactive | ClC-1 rat inh inactive
CC1C(=O)N(Cc2cn(Cc3ccco3)nn2)CCS(=O)(=O)N1Cc1ccc(-c2cccc(N(C)C)c2)cc1 (stereo unspecified)	none (no result: ANO1 block, TMEM16A act)
CCn1c(SCC(=O)N2CCN(c3ccccc3)CC2)nnc1-c1c[nH]c2ccccc12	none
CCCNC(=O)c1ccccc1NS(=O)(=O)c1ccc(OC)c(OC)c1	none
CC1=CC2=NC(=O)/C(=C\c3cc(C)n(-c4cccc(Cl)c4)c3C)C(=N)N2O1	none
Cc1ccc(NS(=O)(=O)c2cccc(C(=O)Nc3cc(C)on3)c2)cc1	ANO1 block 25, TMEM16A act -5.28 | TMEM16A reconf inactive | TMEM16A Ca cntr inactive | Parental YFP cnt inactive | ClC-1 rat inh inactive
CCc1ccccc1N(CC)C(=O)CCc1nc(-c2ccc(C)cc2)no1	ANO1 block 100 | TMEM16A reconf 30% | TMEM16A Ca cntr inactive | Parental YFP cnt inactive | ClC-1 rat inh inactive
CCOc1cc(/C=N/NC(=O)c2nnn(-c3nonc3N)c2C)ccc1OCc1cccc(F)c1	none
C[C@@H]1CN([C@@H](C)CO)S(=O)(=O)c2ccc(Br)cc2O[C@H]1CN(C)C(=O)Cc1cccnc1	none (no result: ANO1 block, TMEM16A act)
CC(C)(C)c1ccc(OCC(=O)Nc2ccc(C(=O)Nc3ccccc3C(=O)O)cc2)cc1	ANO1 block 25 | TMEM16A reconf 56% | TMEM16A Ca cntr 42% | Parental YFP cnt inactive | ClC-1 rat inh inactive
O=C(Nc1ccc(NC(=O)C2CC2)cn1)c1ccccc1	none
NC(=O)CC(NC(=O)c1ccc(Br)cc1)c1ccc(N2CCCCCCC2)c([N+](=O)[O-])c1 (stereo unspecified)	none
Oc1ccc(Br)cc1/C=N/n1c(-c2ccccc2)n[nH]c1=S	none
COc1ccc2nc3n(c(=O)c2c1)-c1ncccc1C(=O)NC3CC(C)C (stereo unspecified)	none (no result: ANO1 block, TMEM16A act)
CCN(Cc1ccccc1)C(=O)CCc1nc(-c2ccc(C)cc2)no1	none
Cc1c(C(=O)NCc2cccs2)sc(=O)n1Cc1ccc(S(=O)(=O)N(C)C)cc1	none (no result: ANO1 block, DAGLB inhibitor, TMEM16A act)
Cc1ccc(N(Cc2ccccc2F)S(C)(=O)=O)c(C)c1	none
CC(C)CN(C(=O)CCC(=O)OCC(=O)c1ccc(F)c(F)c1)c1c(N)n(CC(C)C)c(=O)[nH]c1=O	none
O=C(COc1ccc(Br)cc1)Nc1ccncc1	none
N#Cc1c(-c2ccc(F)cc2)noc1N	ANO1 block 100 | TMEM16A reconf inactive | TMEM16A Ca cntr inactive | Parental YFP cnt inactive | ClC-1 rat inh inactive
COc1ccc(Cl)c(-c2cc(C(=O)Nc3ccccc3)[nH]n2)c1	none (no result: ANO1 block, DAGLB inhibitor, TMEM16A act)
CCCCOc1ccc(S(N)(=O)=O)cc1	none
CCOC(=O)C1CCN(C(=O)c2ccc(OCC(=O)Nc3cccc(C(F)(F)F)c3)c(OC)c2)CC1	ANO1 block 25 | TMEM16A reconf 28.5% | TMEM16A Ca cntr inactive | Parental YFP cnt inactive | ClC-1 rat inh inactive
CCCCn1c(N)c(N(CCOC)C(=O)c2ccc(S(=O)(=O)N(CC)c3ccccc3)cc2)c(=O)[nH]c1=O	none
CCN(C1CCCCC1)S(=O)(=O)c1ccc(OC)c(C)c1	ANO1 block 100 | TMEM16A reconf inactive | TMEM16A Ca cntr inactive | Parental YFP cnt inactive | ClC-1 rat inh inactive
COc1ccc(/C(O)=C/C(=O)C(=O)NNC(=O)C(O)(c2ccccc2)c2ccccc2)cc1	ANO1 block 100, TMEM16A act -10.1 | TMEM16A reconf 20.5% | TMEM16A Ca cntr inactive | Parental YFP cnt inactive | ClC-1 rat inh inactive
COc1ccc(-c2csc3nc(-c4cccnc4)nc(Cl)c23)cc1OC	ANO1 block 25 | TMEM16A reconf inactive | TMEM16A Ca cntr inactive | Parental YFP cnt inactive | ClC-1 rat inh inactive
O=C(COc1ccccc1Br)NCc1ccccn1	none
O=C(Nc1ccc(S(=O)(=O)N2CCOCC2)cc1)c1ccc(CN2CCc3ccccc3C2)cc1	ANO1 block 100 (no result: DAGLB inhibitor, hiPSC survival, ABCB6 inh MLPCN, TMEM16A act) | TMEM16A reconf 50.5% | TMEM16A Ca cntr inactive | Parental YFP cnt inactive | ClC-1 rat inh inactive
NC(=O)c1cc2ccccc2oc1=NCc1ccccc1	none
O=C(Cc1coc2ccc3ccccc3c12)Nc1nccs1	none
O=C(COc1ccc(Nc2ccccc2)cc1)Nc1ccncc1	ANO1 block 100 | TMEM16A reconf 18% | TMEM16A Ca cntr inactive | Parental YFP cnt inactive | ClC-1 rat inh inactive
CCCCC(=O)Nc1ccc(N2CCN(c3ccc(F)cc3)CC2)cc1	none
Cc1ccccc1C(=O)N1CCN(c2ccc(NC(=O)c3ccco3)cc2Cl)CC1	ANO1 block 100 | TMEM16A reconf inactive | TMEM16A Ca cntr inactive | Parental YFP cnt inactive | ClC-1 rat inh inactive
CCCCOC(=O)C1Cc2ccccc2C(=O)O1 (stereo unspecified)	ANO1 block 100 | TMEM16A reconf inactive | TMEM16A Ca cntr inactive | Parental YFP cnt inactive | ClC-1 rat inh inactive
Cc1ccc(NC(=O)Nc2nnc(-c3ccncc3)s2)cc1C	ANO1 block 25 | TMEM16A reconf inactive | TMEM16A Ca cntr inactive | Parental YFP cnt inactive | ClC-1 rat inh inactive
FC(F)(F)c1cccc(-c2nc3nc(Cl)c(Cl)nc3[nH]2)c1	ANO1 block 25 | TMEM16A reconf 31% | TMEM16A Ca cntr inactive | Parental YFP cnt inactive | ClC-1 rat inh inactive
COCCNC(=S)N(CCO)Cc1cc2cc3c(cc2[nH]c1=O)OCCO3	none
O=C(CCc1nc(-c2ccccc2Cl)no1)NC1CCCC1	none
CC(C)CCOc1cccc(OCC(=O)Nc2ccncc2)c1	ANO1 block 25 | TMEM16A reconf 17% | TMEM16A Ca cntr inactive | Parental YFP cnt inactive | ClC-1 rat inh inactive
COc1cc(OC)c(NC(=S)Nc2cccc(C(C)=O)c2)cc1Cl	none
